Most compounds without a hit are left out; they make up all but 3% or so of the library.
TROY signal inh – inhibitors of TROY-driven NF-kB signaling, primary screen, Q293 LMP1-TROYcd cells, NF-kB luciferase, uHTS | Q293 LMP1-TROYcd NF-kB luciferase reporter, 4 h | inhibition, % at 10 µM | 360,000 tested, 0.98% active;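 active = compounds whose plate-normalised and pattern-corrected inhibition of the luciferase reporter signal at the single screening dose is 50% or more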
TWEAK Fn14 block – inhibitors of TWEAK-Fn14 signaling, primary screen, luciferase reporter cells, uHTS | TWEAK-stimulated Fn14 reporter cells, luciferase luminescence, 8 h | inhibition, % at 10 µM | 360,000 tested, 2% active | AID 1159606, 2016; in the data active = inhibition above about 50%
EBV LMP1 NFkB – EBV LMP1-driven NF-kappaB luciferase reporter inhibitors, primary screen, cell-based, luminescence, single point; LMP1-induced NF-kappaB luciferase reporter cells; inhibition, % at 12.5 µM; 350,000 tested, 0.69% active; in the data active = inhibition above about 41%; inconclusive = no clear call, values can overlap the other calls
MITF act – activators of MITF-driven TRPM1 promoter reporter, primary screen, cell-based, SK-MEL-5, luciferase, single point. SK-MEL-5 TRPM1-promoter luciferase, 24 h; % of positive control, neutral wells = 0. activation, % at 12.5 µM. 300,000 tested, 0.75% active. AID 588334, 2011;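 active = mean activation of at least 80% with every replicate also reaching 80%; inconclusive = mean reaches 80% but some replicate falls short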
MITF TRPM1 inh – inhibitors of MITF-dependent TRPM1 promoter reporter, primary screen, cell-based, SK-MEL-5, single point, luciferase. SK-MEL-5 TRPM1 promoter luciferase, 24 h. inhibition, % at 12.5 µM. 330,000 tested, 0.83% active. AID 488899, 2010;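 active = mean inhibition across replicates of 60% or more, whatever share of single replicates reaches that level; inconclusive = some that reach 60%, reason not given; inactive = mean inhibition across replicates below 60%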
LGR2 inh – inhibitors of bursicon-induced LGR2 CRE-luciferase signal, primary screen, cell-based, HEK293, CRE-luciferase reporter, bursicon stimulation | Drosophila bursicon receptor LGR2 (rickets) | bursicon-stimulated, 4 h | inhibition, % at 9.99 µM | 380,000 tested, 0.35% active | AID 720647, 2013;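 active = drop in luminescence signal, shown as inhibition above about 50% in the replicate tests, limit read from the data, passing the limit was not always enough; inconclusive = probably only some replicates passing the limit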;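 note: agonist challenge used bursicon conditioned medium at about half maximal strength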
Numbers stand for hits; n = inactive; u = inconclusive; x = no result given.

SMILES	TROY signal inh	TWEAK Fn14 block	EBV LMP1 NFkB	MITF act	MITF TRPM1 inh	LGR2 inh
C[n+]1c2n(c3ccccc31)N=C(c1cc(C(C)(C)C)c(O)c(C(C)(C)C)c1)CS2	57	88	45	n	n	86
COc1cc(C(=O)Nc2ccc(-c3nc4cc(C)ccc4o3)c(O)c2)cc(OC)c1OC	n	51.7	n	n	n	x
Nc1cc(N)nc(SCC(=O)c2ccc3c(c2)NC(=O)CO3)n1	n	n	44.4	n	n	n
Cc1noc(C)c1NC(=O)Nc1ccc2c(c1)C(=O)N(C)[C@@H]1CC[C@@H](CC(=O)NCc3ccc(Cl)cc3)O[C@H]1CO2	x	x	x	x	x	n
C[C@@H]1CCCCO[C@H](CN(C)S(=O)(=O)c2ccc(F)cc2)[C@@H](C)CN([C@H](C)CO)C(=O)c2cc(NC(=O)c3ccncc3)ccc2O1	x	x	x	x	x	n
O=C(O)Cc1sc(N/N=C\c2ccccc2)nc1-c1ccccc1	n	n	n	n	n	n
COc1ccc2c3c([nH]c2c1)[C@@H](CO)N(S(C)(=O)=O)CC31CCN(C(=O)c2cccnc2)CC1	x	x	x	x	x	n
O=C(NC1=C(NC2CCS(=O)(=O)C2)C(=O)c2ccccc2C1=O)c1ccccc1 (stereo not given)	56	92	n	n	n	78
CCCc1[nH]nc2c1C(c1cn[nH]c1-c1ccc(F)cc1)C(C#N)=C(N)O2 (stereo not given)	n	54	n	n	61	x
COC(=O)c1sc(NC(=O)c2cc(-c3ccccc3)nc3ccccc23)c(C#N)c1C	52	n	n	n	n	x
COC(CN(C)C(C(=O)NC1CCCCC1)c1ccccc1)OC (stereo not given)	n	81	n	n	n	n
N#CC(Cc1cccs1)c1nc2ccccc2[nH]1 (stereo not given)	n	n	n	x	x	n
COc1ccc(CN(C)C[C@@H]2OCCCC[C@@H](C)Oc3ccc(NC(=O)Nc4ccccc4)cc3C(=O)N([C@@H](C)CO)C[C@H]2C)cc1	x	x	x	x	x	n
O=C(Nc1ccc2oc(-c3cccnc3)nc2c1)c1ccc([N+](=O)[O-])o1	n	n	n	n	70.9	n
C=CCc1ccc(OCCn2cccc2C=O)c(OC)c1	n	n	n	93	n	n
CC1(C)Cc2nc3oc4c(=O)n(CC(=O)Nc5ccccc5)cnc4c3cc2CO1	n	n	n	n	n	n
CN(C)C(=O)[C@@H]1[C@@H](CO)[C@@H]2Cn3c(ccc(-c4cncnc4)c3=O)[C@H]1N2C(=O)NC1CCCC1	x	x	x	x	x	n
COc1ccc([N+](=O)[O-])c(S(=O)(=O)c2ccccc2)n1	71.7	97.3	x	x	x	103.9
CC(C)C(C)NC(=O)COc1ccc(-c2ccccc2)cc1 (stereo not given)	n	n	n	n	n	x
O=C1N[C@@H](Cc2ccccc2)COC(=O)[C@H](Cc2ccc(F)cc2)C/C=C\C[C@H]1CC(=O)N(CCO)Cc1ccccc1	n	n	n	n	n	n
CCCCCn1c(-c2ccco2)nc2nc3ccccc3nc21	n	n	n	n	n	x
O=C(Nc1ccc(OCC(F)(F)C(F)F)c(C(F)(F)F)c1)c1ccccc1O	n	n	n	n	63	x
Cn1c(=N)n(CC(=O)c2ccc(Br)s2)c2ccccc21	n	n	n	n	n	x
COc1cc2c(cc1NC(=O)CN1C(=O)NC3(CCc4ccccc43)C1=O)oc1ccccc12 (stereo not given)	n	62	n	n	n	x
COc1ccc2c(-c3cc4ccc(OCc5ccc(F)cc5)cc4oc3=O)cc(=O)oc2c1	n	n	n	n	n	x
SMILES	TROY signal inh	TWEAK Fn14 block	EBV LMP1 NFkB	MITF act	MITF TRPM1 inh	LGR2 inh
O=C(OCn1ncc(Br)c(Br)c1=O)c1ccc(F)cc1	83	102	u	n	85	x
CCN(CC)S(=O)(=O)c1cc(C(=O)Nc2ccc(Cl)cn2)ccc1C	n	n	n	105	n	n
CCN1C(=O)C(=Cc2cccc(OC)c2Oc2ccc([N+](=O)[O-])cc2[N+](=O)[O-])SC1=S	n	91	n	n	88	n
CCN(CC)S(=O)(=O)c1cc(OC)ccc1N=Nc1ccc(O)c2ncccc12	n	n	n	n	70.6	n
COc1cccc(NC(=O)Nc2ccc3c(c2)C(=O)N(C)[C@H]2CC[C@H](CC(=O)NCCc4ccccc4)O[C@@H]2CO3)c1	x	x	x	x	x	n
Cc1cccc(NC(=O)c2ccc(Cl)c(S(=O)(=O)N3CCc4ccccc43)c2)n1	n	58	n	n	n	n
CCOC(=O)N1CCN(C(=O)c2cc(COc3ccc(F)cc3F)on2)CC1	n	n	n	n	n	n
C[C@H](O)C#Cc1ccc2c(c1)O[C@@H](CN(C)C(=O)C1CCCCC1)[C@H](C)CN([C@H](C)CO)S2(=O)=O	x	x	x	x	x	n
COc1ccc(C2=Nn3c(nnc3-c3ccccc3Cl)SC2)cc1OC1CCCC1	52.7	n	n	n	n	n
C/C=C/c1ccccc1[C@@H]1[C@@H](CO)N(C(=O)c2cccnc2)[C@H]1C#N	x	x	x	x	x	n
CC(=O)N(C)C[C@H]1Oc2cc(-c3ccc(C#N)cc3)ccc2S(=O)(=O)N([C@H](C)CO)C[C@@H]1C	x	x	x	x	x	n
O=C(C1CC1)N1CC[C@H]2[C@H](CO)Nc3ccc(-c4cccc(F)c4)cc3[C@H]21	x	x	x	x	x	n
O=C(Nc1ccc(F)cc1)N[C@H]1CC[C@@H](CCn2cc(C3(O)CCCC3)nn2)O[C@H]1CO	x	x	x	x	x	n
Cc1ccc(Nc2cc(C)nc(-c3ccccc3)n2)cc1	n	n	n	122	n	n
O=C1CCCCCN1C(=O)c1ccccc1	n	n	n	n	n	n
C[C@H]1CN([C@@H](C)CO)C(=O)c2cc(NC(=O)Cc3cn(C)c4ccccc34)ccc2O[C@H]1CN(C)Cc1ccc(C(=O)Nc2ccccc2N)cc1	x	x	x	x	x	n
Cc1ccc(-c2nnc(CSc3nnc(COc4ccccc4)n3-c3ccccc3)o2)cc1	n	n	n	x	n	x
CC1=C(O)c2ccccc2C(=O)C1=O	n	n	x	x	x	x
COC(=O)c1c(NC(=O)Cc2ccccc2)sc2c1CCN(C(C)C)C2	n	n	n	x	x	n
CCCNC(=O)Nc1ccc2c(c1)OC[C@H](C)N(Cc1ccncc1)C[C@H](C)[C@H](OC)CN(C)C2=O	x	x	x	x	x	n
COc1ccc(-c2nnc(N(C)C(=O)c3ccno3)s2)cc1	x	50	n	n	n	x
Cc1cc(CN2CCCC(CNC(=O)c3ccc(F)cc3)C2)cc(C)c1O (stereo not given)	n	n	n	n	n	n
O=C(/C=C\Nc1ccc(Cl)cn1)c1ccc(Br)cc1	n	n	n	103	n	n
COc1ccccc1-c1ccc(NC2CCCCC2)nn1	n	n	n	83	n	x

Source: PubChem (several laboratories)
